# Source: PubChem BioAssay
# CYP2C19 inh: human CYP2C19 inhibition; P33261; CYP2C19 Supersomes, luciferin-H EGE luminescence, 30 min; inhibition, % at 5 µM; 96,000 tested, 21% active; AID 778;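 active = CYP2C19 inhibition above a set limit at 5 µM in the primary screen, cut at about 50% in these data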;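 note: plate controls were negative control wells for no effect and 2.5 mM tranylcypromine positive control for full effect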
# MRP resist rev: MRP-mediated drug resistance reversal; H69AR cells + 2 uM doxorubicin, CellTiter-Glo, 72 h; differential viability (reversal), % at 10 µM; 85,000 tested, 0.04% active;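 active = viability drop by adding the cancer drug above about 55%, with treated viability meeting a 40% cutoff, limit read from the data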;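 note: viability without doxorubicin minus viability with 2 µM doxorubicin for each compound; larger differential means the compound sensitizes cells more to doxorubicin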
# CYP2C9 inhib: blocks human cytochrome P450 2C9; CYP2C9 Supersomes, luciferin-H conversion, luminescence; inhibition, % at 5 µM; 96,000 tested, 20% active; AID 777;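 active = blocking of liver enzyme CYP2C9 beyond about 50% at 5 µM, limit read from the data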
# Target sequence (P11712 whole entry, looked up): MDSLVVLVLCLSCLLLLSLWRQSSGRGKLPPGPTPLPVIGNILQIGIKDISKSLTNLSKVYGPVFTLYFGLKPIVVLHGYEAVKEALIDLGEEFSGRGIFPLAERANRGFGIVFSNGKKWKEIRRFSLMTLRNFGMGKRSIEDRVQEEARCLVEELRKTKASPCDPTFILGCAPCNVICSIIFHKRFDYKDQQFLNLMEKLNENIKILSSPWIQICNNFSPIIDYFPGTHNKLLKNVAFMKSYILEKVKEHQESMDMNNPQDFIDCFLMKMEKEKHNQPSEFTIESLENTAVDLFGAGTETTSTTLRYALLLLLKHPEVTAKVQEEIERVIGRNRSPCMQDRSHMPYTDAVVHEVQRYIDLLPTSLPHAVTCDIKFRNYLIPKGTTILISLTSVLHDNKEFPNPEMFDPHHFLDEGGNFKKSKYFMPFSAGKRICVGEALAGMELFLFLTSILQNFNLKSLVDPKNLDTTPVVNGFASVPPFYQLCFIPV
# CYP2C9 act: increases human cytochrome P450 2C9 activity; P11712; recombinant CYP2C9, luciferin-H conversion, luminescence; hits give high values; factor 1 = untreated enzyme, 0 = blocked; activation factor at 5 µM; 96,000 tested, 1.4% active; AID 1024;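 active = activation factor of 2 or more for CYP2C9 at a 5 µM dose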;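 note: 0 = sulfaphenazole-blocked wells and 1 = vehicle-only wells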
# CYP2C19 activ: activators of human cytochrome P450 2C19; activation factor at 5 µM; 96,000 tested, under 10 active; recombinant CYP2C19, luciferin-H EGE luminescence; hits give high values; 0 = fully inhibited enzyme, 1 = untreated enzyme; P33261;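 active = activation factor of at least 2 at 5 µM in the primary screen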;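 note: 0 = wells with 2.5 mM tranylcypromine and 1 = vehicle-only wells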
# MRP-1 activ: activates MRP-1. AID 799. viability increase, % at 10 µM. H69AR cells + doxorubicin, viability rescue, CellTiter-Glo. 140,000 tested, 0.61% active;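 active = viability gain under doxorubicin at or above a set limit, the compound median plus 3 SD, cut at about 4.7% in these data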;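 note: MRP-1 overexpressing cells given doxorubicin 25 µM after compound pretreatment; 18-22 h compound pretreatment then 72 h with doxorubicin before readout; 0% = doxorubicin-only wells and 100% = vehicle-treated cells without doxorubicin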
# An asterisk follows results filed as active; x = no result shown. In the library only some 21% were active in any assay of this set; here they are far more common.
SMILES,CYP2C19 inh,MRP resist rev,CYP2C9 inhib,CYP2C9 act,CYP2C19 activ,MRP-1 activ
COc1ccccc1CN(Cc1cc2cc(C)ccc2[nH]c1=O)Cc1nnnn1Cc1ccco1,99*,-21,98*,0,0,-3
Cc1cc(C)c(C#N)c(SCS(=O)Cc2ccccc2)n1 (stereo not given),68*,17,23,0.8,0.3,-2
COc1cccc(N(CC(=O)N/N=C(\C)c2cccs2)S(C)(=O)=O)c1,x,x,x,x,x,-3
COc1ccc(CCNC(=O)c2ccc(-c3ccc([N+](=O)[O-])cc3)o2)cc1OC,x,x,x,x,x,-1
CC(C)(C)c1ccc(C(=O)NC(=S)Nn2cnnc2)cc1,x,x,x,x,x,0
COc1ccccc1OCc1ccc(C(=O)NCc2ccco2)o1,76*,-5,24,0.8,0.2,-3
COc1ccc(CNc2nc(SCc3cc(=O)n4cc(Cl)ccc4n3)nc3ccccc23)cc1,x,x,x,x,x,-2
Cc1ccc(C(=O)CSc2nnc3c4ccccc4nc(Cc4ccccc4)n23)cc1,x,x,x,x,x,-1
COC(=O)c1c(NC(=O)C2CC=CCC2C(=O)O)sc(C(N)=O)c1C (stereo not given),2,5,29,0.7,1,1
CCOc1ccccc1N/C(=N/c1nc(C)cc(C)n1)NC(=O)Nc1ccc(Cl)c(Cl)c1,x,x,x,x,x,2
CC(=O)N(CCN(C(C)=O)c1ccccc1)c1ccccc1,73*,13,-21,1.2,0.3,-1
CC(=O)N1CCc2cc(S(=O)(=O)CCC(=O)NCc3cccs3)ccc21,11,-5,-13,1.1,0.9,0
Cc1c(N2C(=O)c3ccccc3C2=O)c(=O)n(-c2ccccc2)n1C,-11,-2,-6,1.1,1.1,-2
CCOC(=O)N1[C@@H]2C=C(C)[C@@H]2[C@@H]2[C@@H](C)C(=O)N21,x,x,x,x,x,-2
CCOC(=O)N1CCC(NC(=O)CCc2c(C)nc3nc(C)nn3c2C)CC1,-1,-9,-14,1.1,1,0
Cc1ccc(Cl)cc1N(Cc1ccc(C(=O)NCc2cccnc2)cc1)S(=O)(=O)c1ccccc1,36,x,58*,0.4,0.6,-6
CCOC(=O)C1CCCN(S(=O)(=O)c2ccc(C)cc2)C1 (stereo not given),x,-12,x,x,x,-3
Cc1cccc(C)c1NC(=O)C1(N2CCN(C(=O)c3ccco3)CC2)CCCCC1,x,-25,x,x,x,-3
CCC(=O)Nc1ccc(Nc2nc(C)c([N+](=O)[O-])c(Nc3ccc(NC(=O)CC)cc3)n2)cc1,x,x,x,x,x,-2
Cc1cccc(C)c1NC(=O)CC(NCCc1ccccc1)C(=O)O (stereo not given),x,x,x,x,x,0
COc1ccc(C)cc1NC(=O)C(C)N(c1ccc(C)cc1)S(C)(=O)=O (stereo not given),44,-2,56*,0.4,0.6,-2
COc1ccc(C2C(C(=O)OCC(=O)NC(C)(C)C)CCC(=O)N2c2ccc(C)cc2)cc1OC (stereo not given),13,x,26,0.7,0.9,5.7*
O=C(COC(=O)c1cc(-c2cccs2)nn1-c1ccccc1)Nc1ccc(Cl)c([N+](=O)[O-])c1,x,x,x,x,x,-2
COc1ccc(-c2nc3c(c(=O)[nH]c(=O)n3Cc3ccccc3)n2C)cc1,-9,-1,1,1,1.1,-4
Cc1cc(NC(=O)CN2C(=O)NC3(CCCCC3)C2=O)no1,x,x,x,x,x,1
SMILES,CYP2C19 inh,MRP resist rev,CYP2C9 inhib,CYP2C9 act,CYP2C19 activ,MRP-1 activ
CCC(C)NCCCOc1c(C)cc(C)cc1Br (stereo not given),x,x,x,x,x,-3
CCOC(=O)c1ccc(NS(=O)(=O)c2c(C)n(C)c(=O)n(C)c2=O)cc1,x,1,x,x,x,-1
CCCCN(CCCC)c1nc2ccccc2nc1NS(=O)(=O)c1ccc(NC(C)=O)cc1,48,-12,64*,0.4,0.5,0
N#CCCN1CCN(C(CNS(=O)(=O)c2ccc(Cl)cc2)c2ccccc2)CC1 (stereo not given),90*,4,12,0.9,0.1,-1
CCNC(=O)CN(CCc1ccccc1)S(=O)(=O)c1ccc(OC)cc1,96*,-1,88*,0.1,0,-1
Cc1cc(NCCCn2ccnc2)n2ncc(-c3ccccc3)c2n1,99*,-17,98*,0,0,-6
COc1ccc(C(=O)NCCc2nnc(SCc3nc4ccccc4c(=O)[nH]3)n2C)cc1,-6,1,84*,0.2,1.1,-4
Cc1sc(NC(=O)c2ccco2)c(CN2CCN(c3ccc(F)cc3)CC2)c1C,55*,x,48,0.5,0.5,0
COc1ccc(N2CCN(Cc3cc(=O)oc4ccc(C)cc34)CC2)cc1,10,5,-3,1,0.9,0
Cc1ccc(CN(CC(=O)N/N=C/c2ccccc2[N+](=O)[O-])S(=O)(=O)c2ccc(C)cc2)cc1,97*,x,85*,0.2,0,-4
Cc1oc2c(c1C(=O)NC(Cc1c[nH]c3ccccc13)C(=O)O)CCCC2 (stereo not given),43,13,80*,0.2,0.6,-1
O=C(Nc1ccc(F)cc1F)c1cc2nc3c(c(C(F)(F)F)n2n1)CCCC3,x,x,x,x,x,0
CC(C)OCCCNS(=O)(=O)c1ccc2c(c1)OCCO2,77*,-2,-124,2.2*,0.2,-3
C=CCSc1nnc2nc3[nH]c4c(C)cccc4c3nn12,-4,x,3,1,1,-5
CCn1c(CSCc2ccc(C)cc2)nnc1SCC(=O)NCc1ccccc1,24,x,54*,0.5,0.8,0
c1ccc(CCNc2nnnn2-c2ccccc2)cc1,58*,14,21,0.8,0.4,0
COc1ccc(OC)c(NC(=O)Nc2cccc(Cn3cccn3)c2)c1,74*,9,83*,0.2,0.3,0
Cc1cccc(OCc2nnc(SCC(=O)c3cccs3)n2C)c1C,78*,-2,53*,0.5,0.2,0
COC(=O)c1ccc(-c2ccc(CNCC(O)c3ccccc3)o2)cc1 (stereo not given),60*,-19,28,0.7,0.4,-3
O=C(CNC(=O)c1ccco1)OCc1c(F)cccc1Cl,28,x,12,0.9,0.7,1
Cc1nc(N2CCC(C)CC2)c2c(C)c(C(=O)O)sc2n1,-7,-4,-8,1.1,1.1,-4
CC(=O)C1=C(N2CCCCC2)CCC1=O,3,-1,-12,1.1,1,0
Cc1cccc(N2CCN(CC(O)COCc3cccs3)CC2)c1C (stereo not given),x,x,x,x,x,-1
CCN1CCN(C(c2cccs2)C(C)NC(=O)c2ccccc2F)CC1 (stereo not given),8,-2,59*,0.4,0.9,-1
Cc1cc(C(=O)NC(CC(C)C)C(=O)O)cc(C)c1[N+](=O)[O-] (stereo not given),x,x,x,x,x,-1
SMILES,CYP2C19 inh,MRP resist rev,CYP2C9 inhib,CYP2C9 act,CYP2C19 activ,MRP-1 activ
CCCCOC(=O)n1c(SCC(=O)N(CC)CC)nc2ccccc21,39,-1,86*,0.1,0.6,-1
Fc1ccccc1NC(=S)NCCc1ccccc1,80*,x,27,0.7,0.2,-4
O=S(=O)(NCc1cccnc1)c1ccc(Cl)c(Cl)c1,x,x,x,x,x,-2
Cc1ccccc1NC(=O)C1CCCN(S(=O)(=O)c2c(C)noc2C)C1 (stereo not given),9,x,2,1,0.9,-3
Cc1ccccc1-n1nnnc1SCC(N)=O,-4,2,3,1,1,-2
CCC(CO)[n+]1c(C)cc(/C=C2\Sc3ccccc3N2Cc2ccccc2)cc1C (stereo not given),x,x,x,x,x,-6
Cc1noc(C)c1COC(=O)CCN1c2ccccc2Sc2ccccc21,88*,3,98*,0,0.1,0
